High-throughput results (PubChem)
GLD-1 RNA inh – GLD-1-TGE RNA interaction inhibition (C. elegans). purified GLD-1 + fluorescein TGE RNA, fluorescence polarization. inhibition, % at 5.96 µM. 320,000 compounds, 0.44% hits. AID 2280;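 active = percent inhibition above a per-plate cutoff, the plate mean of test compounds plus 3 SD, cut at about 30% in these data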;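 also: 0% = DMSO wells with GLD-1 and probe and 100% = wells lacking GLD-1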
Mcl1-Noxa inh – Mcl-1/Noxa interaction inhibition; Q07820; TR-FRET Mcl-1/Noxa peptide binding, 2 h; inhibition, % at 21.7 µM; 220,000 compounds, 1.5% hits; AID 1022;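 active = compounds that cut the protein-peptide binding signal by more than 50% relative to plate controls in a single-dose test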;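 also: His-tagged Mcl-1 with rhodamine Noxa BH3 peptide and terbium anti-His antibody; 0% = Mcl-1 plus Noxa peptide wells and 100% = peptide-only wells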
Target sequence (Q07820 whole entry, looked up): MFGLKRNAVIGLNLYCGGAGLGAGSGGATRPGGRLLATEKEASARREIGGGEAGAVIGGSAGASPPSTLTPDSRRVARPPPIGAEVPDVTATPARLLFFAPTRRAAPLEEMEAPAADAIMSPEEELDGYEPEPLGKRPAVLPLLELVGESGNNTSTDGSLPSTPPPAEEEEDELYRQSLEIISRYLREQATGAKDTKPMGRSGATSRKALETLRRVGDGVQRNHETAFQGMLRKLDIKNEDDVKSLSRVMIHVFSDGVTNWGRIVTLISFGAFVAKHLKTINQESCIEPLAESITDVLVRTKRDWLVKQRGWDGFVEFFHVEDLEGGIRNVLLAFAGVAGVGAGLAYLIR
MCL1 BIM primary – disrupts human MCL1 binding to BIM-BH3 peptide; GST-MCL1 / FITC-Bim-BH3 fluorescence polarization; inhibition, % at 10.9 µM; Q07820; 320,000 compounds, 0.68% hits;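 active = inhibition above the mean inhibition of all tested compounds plus 3 SD, set per campaign, cut at about 40% in these data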;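 also: 0% = DMSO wells and 100% = unlabeled Bim-BH3 peptide control; higher means more loss of mP so more displacement of Bim peptide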
BCLXL inh – inhibitors of human Bcl-xL; GST-Bcl-xL / FITC-Bim BH3 peptide fluorescence polarization; Q07817; 320,000 compounds, 0.7% hits; AID 2129; inhibition, % at 10.9 µM;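 active = inhibition above the mean of all tested compounds plus 3 SD, cutoff set per campaign, cut at about 30% in these data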;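 also: 0% = DMSO wells and 100% = unlabeled Bim-BH3 peptide competitor; inhibitors lower millipolarization by displacing the labeled peptide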
Target sequence (Q07817 whole entry, looked up): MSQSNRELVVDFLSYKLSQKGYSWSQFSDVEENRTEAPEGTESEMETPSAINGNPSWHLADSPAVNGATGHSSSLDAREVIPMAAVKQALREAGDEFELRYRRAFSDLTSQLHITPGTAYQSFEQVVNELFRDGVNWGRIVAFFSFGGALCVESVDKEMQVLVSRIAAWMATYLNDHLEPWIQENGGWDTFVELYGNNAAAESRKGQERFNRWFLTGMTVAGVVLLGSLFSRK
Mcl1 Bid PPI – disrupts binding of human Mcl-1 to Bid peptide. Q07820. TR-FRET Mcl-1/Bid-Dy647 peptide binding, 1536-well. inhibition, % at 21.7 µM. 220,000 compounds, 0.97% hits;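 active = compounds that cut the binding signal by more than half at the single screening dose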;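 also: His-tagged Mcl-1 with europium anti-His antibody binding Bid BH3 peptide; 0% = Mcl-1 plus peptide wells and 100% = peptide-only wells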
Mcl-1 Bim block – disrupts Bim peptide binding to human Mcl-1; Q07820; Bead-based flow cytometry, Bim peptide-Mcl-1 binding; inhibition, % at 10 µM; 190,000 compounds, 0.1% hits; AID 1009; in the data active = inhibition above about 40%;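 also: 0% = no compound tracer wells and 100% = peptide blocker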
* marks the source's active call; other numbers are inactive results; x = no result given; ! = not active in a repeat. Sampled rows, rich in hits. Any-hit rate of the full collection: about 2.3%.

SMILES	GLD-1 RNA inh	Mcl1-Noxa inh	MCL1 BIM primary	BCLXL inh	Mcl1 Bid PPI	Mcl-1 Bim block
CC(=O)NNC(=O)CCn1c2c(c3ccccc31)CCCC2	9	-8	9	9	-49	x
COc1ccc(C2Nc3ccccc3C(=O)N2O)cc1OC (stereo not given)	9	-1	6	6	93*	-3
C=C(C)CN(CC)C(=O)CCc1nnc(CCc2c[nH]c3ccccc23)o1	-2	-5	-4	3	-38	-1
O=C(COc1ccccc1Br)Nc1ccc(S(=O)(=O)N2CCCC2)cc1	-2	x	-17	-16	x	x
O=C1NC(=S)S/C1=C\c1ccc(SCc2ccccc2)o1	-32	81*	-33	-5	-17	0
COC(=O)CNC(=O)C1Nc2ccccc2C2C=CCC12 (stereo not given)	6	x	22	23	x	x
OCC1CCCN(c2nc(CN3CCCCC3)nc3scc(-c4ccccc4)c23)C1 (stereo not given)	-3	1	10	1	97*	-2
C/C(=N\NC(=O)c1cccc(N/N=C(\C)c2ccco2)c1)c1ccco1	x	84*	x	x	-41	3
CC(C)CN(C(=O)c1ccc([N+](=O)[O-])s1)c1c(N)n(Cc2ccccc2)c(=O)[nH]c1=O	9	x	-5	1	x	x
CC(C)Oc1ccc2c(=O)c(-c3ccccc3)coc2c1	10	44	10	0	64*!	-3
CCC1(c2ccccc2)NC(=O)N(CC(=O)NNC(=O)c2ccoc2C)C1=O (stereo not given)	1	x	6	1	x	x
C[C@@H]1C=C(C(=O)NCc2nc3ccccc3[nH]2)O[C@H](OCCCCO)C1	0	x	6	9	x	x
COc1ccc(C(CNC(=O)Nc2ccc(Cl)cc2)N2CCN(C)CC2)cc1 (stereo not given)	6	x	0	1	x	x
OCCNc1nc(Nc2ccccc2)nc2ccccc12	1	44	3	8	7	2
C=CCOc1c(/C=N\NC(N)=O)cccc1OC	2	3	-2	1	-12	x
O=C(CN1C(=O)c2ccccc2C1=O)Nc1cccnc1	2	13	9	10	-12	-4
COc1ccc(NC(=S)NC(=O)/C=C/c2ccco2)cc1	-1	20	1	6	-16	-1
Cc1ccc(C)c(N(CC(=O)NC2CCCCC2)C(=O)CNC(=O)c2ccco2)c1	5	x	8	1	x	x
O=C(c1cccc(S(=O)(=O)N2CCc3ccccc3C2)c1)N1CCN(c2ccc(O)cc2)CC1	2	57*	10	18	-46	-4
O=C(CN1C(=O)c2ccccc2C1=O)Nc1cc(C(=O)O)cc(C(=O)O)c1	64*	x	7	6	x	x
COc1ccc2nc(N3C(=O)/C(=C/c4ccc(Cl)cc4)NC3=S)sc2c1	x	87*	x	x	88*	-2
CC1(C)CC(=O)CC(=NCC(=O)O)C1	2	66*	3	6	-7	0
CN(C)c1ccc(NC(=O)CSc2nnc(-c3ccco3)c(-c3ccco3)n2)cc1	6	x	32	25	x	x
Cc1[nH]n(-c2ccc(Br)cc2)c(=O)c1C=Nc1ccc(S(=O)(=O)Nc2nccs2)cc1	4	79*	10	4	-71	0
O=C(c1ccc2ncsc2c1)N1CCCCC1	5	x	2	-4	x	x
SMILES	GLD-1 RNA inh	Mcl1-Noxa inh	MCL1 BIM primary	BCLXL inh	Mcl1 Bid PPI	Mcl-1 Bim block
COc1ccccc1CNc1nc(-c2cc(C)n(C)c2C)cs1	x	90*	x	x	65*	10
Cc1ccc(NS(=O)(=O)c2cccc(C(=O)O)c2)cc1S(=O)(=O)N1CCCCC1	6	72*	8	6	-40	12
CCS(=O)(=O)N1Cc2ccccc2CC1C(=O)OCC(=O)N(C(C)C)C(C)C (stereo not given)	-1	70*	3	0	-25	0
COc1cc(/C=N/NC(=O)c2cc(-c3ccccc3Cl)nc3ccccc23)cc(OC)c1O	2	x	3	-2	x	x
Cc1nnc(C)n1N	-4	2	2	-3	-28	0
CC(=O)Nc1sc(N/N=C/c2ccccc2)nc1-c1ccc(C)cc1	0	7	1	3	-52	x
CC(C)CN(C(=O)CSc1nnc(-c2cccs2)n1N)c1c(N)n(Cc2ccccc2)c(=O)[nH]c1=O	-4	x	-20	-24	x	x
CC(=O)Nc1ccccc1OCC(O)CS(=O)(=O)c1ccc(C(F)(F)F)cn1 (stereo not given)	3	x	3	6	x	x
O=C(Nc1ccccc1N1CCOCC1)c1cccs1	-2	11	4	7	-5	82*
CCOC(=O)N1CCC(NC(=O)C2CCN(S(=O)(=O)c3c(C)noc3C)CC2)CC1	-4	-7	10	4	55*	-1
CCN1CCN(C(=O)C(=O)c2cn(CC(=O)N3CCCC3)c3ccccc23)CC1	10	x	0	3	x	x
Cc1ccc(/C=C/C(=O)Nc2nnc(C)s2)o1	3	13	6	7	-35	-10
CCOC(=O)c1nc(-c2ccccc2)sc1C(C)=O	2	-10	3	4	-1	x
Cc1ccc(-c2nc(N3CCOCC3)sc2C(=O)N2CCCCC2)cc1	2	13	5	7	98*	-3
COc1ccc(CCNS(=O)(=O)c2ccc(Br)cc2)cc1OC	-2	x	7	3	x	x
CCCN1C(=O)/C(=C/c2ccc(C)o2)NC1=S	13	35	34	28	-23	2
CC(=O)Nc1sc(N/N=C\c2ccco2)nc1-c1cccs1	-8	74*	-22	-4	-74	-5
CCc1ccccc1-n1nnnc1-c1cnccc1C(F)(F)F	-1	-4	-2	-6	-6	x
COc1ccc2cc(C(C)C(=O)O)ccc2c1 (stereo not given)	4	x	-8	-7	x	x
Cc1ccc(C(=O)ONc2ccc(N=NC(=O)c3ccccc3O)cc2)cc1	10	81*	8	5	102*	3
CCCOc1ccc(-c2nc[nH]c2[N+](=O)[O-])cc1	1	7	-37	-21	-18	4
CC(C)(C)CC(=O)NCCCCCCNC(=O)CC(C)(C)C	8	11	3	4	-11	-5
COc1cc(/C=N/NC(=O)c2cccc([N+](=O)[O-])c2)cc(OC)c1O	-1	67*	20	6	-30	-6
COc1cc(/C=C2/SC(N)=NC2=O)ccc1Oc1ccc([N+](=O)[O-])cc1[N+](=O)[O-]	-2	60*	5	5	67*	-4
O=C(O)c1ccccc1NC(=S)NC(=O)c1sc2ccccc2c1Cl	-1	58*	14	12	0	-9
CCCCN(CC)CCNC(=O)c1cc2c(C)nc3ccccc3c2o1	-6	71*	9	6	-11	0
